Most compounds without a hit are left out; they make up all but 6.7% or so of the library.
Pf Dd2 growth: blocks growth of Plasmodium falciparum Dd2 parasites; P. falciparum Dd2 growth, SYBR Green, 72 h; stronger effect = lower value; activity change, % at 10 µM; 94,000 compounds, 2.3% hits; in the data active = activity change below about -80%; inconclusive = no clear call, values can overlap the other calls
C diff growth: inhibitors of Clostridium difficile growth; AID 1259249; Clostridium difficile clinical isolate growth, OD600, 24 h; stronger effect = lower value; growth activity, negative = inhibition, % at 16 µg/mL (by protocol); 86,000 compounds, 0.25% hits;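 active = mean growth activity at or below -80% and every replicate also at or below -80%; inconclusive = mean at or below -80% but some replicate above -80%; inactive = mean growth activity above -80%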
T cruzi growth-1: inhibitors of T. cruzi proliferation | T. cruzi beta-gal in NIH3T3, GalScreen luminescence, 90 h | inhibition, % at 8.34 µM | 77,000 compounds, 5.9% hits;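 active = mean inhibition above about 93%, with at least 55% of replicates each passing it, limit read from the data, passing the limit was not always enough; inconclusive = only one of those two conditions holds; inactive = neither condition holds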
T cruzi growth-2: Trypanosoma cruzi proliferation inhibition; shares compounds with T cruzi growth-1; T. cruzi beta-gal in NIH3T3, GalScreen luminescence, 90 h; inhibition, % at 8.35 µM; 5,600 compounds, 72% hits;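 active = mean replicate inhibition above about 95% and at least 55% of replicates individually reaching it, limit read from the data; inconclusive = only one of the two criteria is met; inactive = neither criterion is met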
T cruzi growth-3: Trypanosoma cruzi proliferation inhibition. shares compounds with T cruzi growth-1. T. cruzi beta-gal in NIH3T3, GalScreen luminescence, 90 h. inhibition, % at 2.09 µM. 5,600 compounds, 21% hits. AID 651740;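 active = mean inhibition above about 95%, with at least 55% of replicates also reaching it, limit read from the data; inconclusive = meets just one of the two conditions; inactive = meets neither condition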
3T3 cytotox: NIH/3T3 (mouse) viability loss; cytotoxicity (signal decrease), % at 8.35 µM; 5,600 compounds, 14% hits; NIH/3T3 viability, CellTiter-Glo ATP luminescence, 90 h; shares compounds with T cruzi growth-1;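 active = mean signal decrease across replicates above about 35% based on untreated-well scatter, with enough replicates individually passing, limit read from the data; inconclusive = no rule stated though some were filed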
3T3 cytotox 2: cytotoxicity in mouse NIH/3T3 fibroblasts | shares compounds with T cruzi growth-1 | NIH/3T3 viability, CellTiter-Glo ATP luminescence, 90 h | inhibition, % at 24.9 µM | 5,600 compounds, 56% hits | AID 651744;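 active = mean loss of cell viability signal at or above a set limit, and enough replicates individually reaching it; inconclusive = meets only the mean limit or only the replicate share; inactive = meets neither condition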
Each line names hits and unclear results; the compound was inactive in the other large screens (follow-up assays come after a bar, where shown); ! = not active in a repeat.

C[C@@H]1CN([C@@H](C)CO)C(=O)c2cc(N(C)C)ccc2O[C@@H](C)CCCCO[C@@H]1CN(C)S(=O)(=O)c1cccs1	T cruzi growth-1 106! | T cruzi growth-2 inactive | T cruzi growth-3 inactive | 3T3 cytotox inactive | 3T3 cytotox 2 inactive
O=C(NCC1CC1)[C@H]1[C@H](CO)[C@H]2Cn3c(ccc(-c4ccccc4)c3=O)[C@H]2N1Cc1cocn1	T cruzi growth-1 97.6 | T cruzi growth-2 inactive | T cruzi growth-3 inactive | 3T3 cytotox inactive | 3T3 cytotox 2 inactive
C[C@H](CO)N1C[C@H](C)[C@H](CN(C)Cc2ccccc2)Oc2ccc(NC(=O)c3ccncc3)cc2C1=O	none
CCS(=O)(=O)N1CC2(C1)[C@@H](c1ccccc1)[C@@H](CO)N2Cc1ccc(F)cc1	none (no result: T cruzi growth-1)
C[C@@H]1CN([C@@H](C)CO)S(=O)(=O)c2ccc(-c3ccccc3)cc2O[C@@H]1CN(C)C	none (no result: C diff growth, T cruzi growth-1)
C[C@@H]1CCCCO[C@@H](CN(C)Cc2ccc(C(F)(F)F)cc2)[C@@H](C)CN([C@H](C)CO)C(=O)c2cc(NC(=O)Nc3ccc(F)cc3)ccc2O1	T cruzi growth-1 102 (no result: C diff growth) | T cruzi growth-2 101 | T cruzi growth-3 inactive | 3T3 cytotox inactive | 3T3 cytotox 2 inactive
C[C@@H](O)C#Cc1ccc2c(c1)O[C@H](CN(C)Cc1ccccc1)[C@@H](C)CN([C@@H](C)CO)S2(=O)=O	none
COc1ccc2c3c([nH]c2c1)[C@@H](CO)NCC31CN(C(=O)c2ccccc2)C1	none (no result: T cruzi growth-1)
O=C(C[C@H]1CC[C@@H](NS(=O)(=O)c2ccc(F)cc2)[C@H](CO)O1)NCc1ccncn1	none
O=C(c1ccccc1)N1CC[C@@H]2[C@H](CO)Nc3ccc(-c4ccccc4F)cc3[C@@H]21	T cruzi growth-1 103 | T cruzi growth-2 108 | T cruzi growth-3 inactive | 3T3 cytotox inactive | 3T3 cytotox 2 26
CCc1cnc(N2[C@H](C#N)[C@H](c3ccccc3)[C@@H]2CO)s1	none
N#Cc1cccc(-c2ccc([C@H]3[C@H]4CN(C(=O)Nc5cccc(F)c5)CCCCN4[C@H]3CO)cc2)c1	T cruzi growth-1 122 | T cruzi growth-2 110 | T cruzi growth-3 inactive | 3T3 cytotox inactive | 3T3 cytotox 2 inactive
Cc1ccc(S(=O)(=O)N(C)C[C@@H]2OCCCC[C@H](C)Oc3ccc(NC(=O)Nc4ccc5c(c4)OCO5)cc3C(=O)N([C@H](C)CO)C[C@@H]2C)cc1	T cruzi growth-1 118.8 (no result: C diff growth) | T cruzi growth-2 111.0 | T cruzi growth-3 105.2 | 3T3 cytotox inactive | 3T3 cytotox 2 inactive
C[C@@H]1CN([C@@H](C)CO)S(=O)(=O)c2ccc(-c3ccccc3F)cc2O[C@H]1CN(C)S(C)(=O)=O	none
COc1ccc(-c2ccc3n(c2=O)C[C@H]2[C@H](CO)[C@@H](C(=O)Nc4ccccc4)N(C)[C@@H]32)cc1	none (no result: T cruzi growth-1)
Cc1cccc(S(=O)(=O)N[C@@H]2CC[C@H](CCn3cc(-c4ccccn4)nn3)O[C@@H]2CO)c1	none
COc1ccc(CN(C)C[C@H]2Oc3c(NC(=O)c4nc5ccccc5s4)cccc3C(=O)N([C@H](C)CO)C[C@@H]2C)cc1	T cruzi growth-1 inconclusive | T cruzi growth-2 inactive | T cruzi growth-3 inactive | 3T3 cytotox inactive | 3T3 cytotox 2 inactive
CCCC#Cc1cnc2c(c1)C(=O)N([C@H](C)CO)C[C@H](C)[C@@H](CN(C)Cc1ccncc1)O2	none
COc1cccc(NC(=O)N(C)C[C@H]2Oc3cc(C#Cc4ccccc4)ccc3S(=O)(=O)N([C@H](C)CO)C[C@@H]2C)c1	Pf Dd2 growth -84, T cruzi growth-1 94 | T cruzi growth-2 113 | T cruzi growth-3 inactive | 3T3 cytotox inactive | 3T3 cytotox 2 inactive
O=C(C[C@H]1C=C[C@H](NC(=O)c2ccc(F)cc2)[C@@H](CO)O1)NCCc1ccccc1	none
COc1ccc(C#Cc2ccc3c(c2)[C@H]2[C@H](CCN2S(=O)(=O)c2ccccc2C)[C@H](CO)N3)cc1	none
COc1ccc(NC(=O)Nc2ccc3c(c2)C(=O)N([C@@H](C)CO)C[C@@H](C)[C@H](CN(C)S(=O)(=O)c2ccc(OC)cc2)OCCCC[C@H](C)O3)cc1	none
COc1cccc(S(=O)(=O)N[C@@H]2CC[C@@H](CCn3cc(-c4ccccn4)nn3)O[C@@H]2CO)c1	T cruzi growth-1 108.0 | T cruzi growth-2 inactive | T cruzi growth-3 inactive | 3T3 cytotox inactive | 3T3 cytotox 2 inactive
CCCNC(=O)[C@@H]1[C@@H](CO)[C@@H]2Cn3c(cccc3=O)[C@H]1N2CCC(F)(F)F	T cruzi growth-1 94 (no result: Pf Dd2 growth) | T cruzi growth-2 inconclusive | T cruzi growth-3 inactive | 3T3 cytotox inactive | 3T3 cytotox 2 inactive
CC(C)NC(=O)N1CC2(C1)[C@@H](c1ccccc1)[C@@H](CO)N2CCC(F)(F)F	none (no result: T cruzi growth-1)
CCc1nc(N2[C@H](CO)[C@@H](c3ccccc3-c3ccccc3F)[C@@H]2C#N)sc1C	none (no result: T cruzi growth-1)
C[C@@H]1CN([C@H](C)CO)C(=O)Cc2cc(NC(=O)Nc3ccccc3)ccc2O[C@H]1CN(C)Cc1ccncc1	T cruzi growth-1 98 | T cruzi growth-2 inactive | T cruzi growth-3 inactive | 3T3 cytotox inactive | 3T3 cytotox 2 inactive
C[C@@H]1CN([C@H](C)CO)S(=O)(=O)c2ccc(C#CC3CC3)cc2O[C@@H]1CN(C)Cc1ccccc1F	none
Cc1ccc(S(=O)(=O)Nc2ccc3c(c2)C(=O)N([C@@H](C)CO)C[C@H](C)[C@@H](CN(C)S(=O)(=O)c2ccc(F)cc2)OCCCC[C@@H](C)O3)cc1	none (no result: T cruzi growth-1)
O=C(C1CCCC1)N1CCCCN2[C@H](CO)[C@@H](c3ccc(-c4cccc(F)c4)cc3)[C@H]2C1	T cruzi growth-1 111 | T cruzi growth-2 104 | T cruzi growth-3 inactive | 3T3 cytotox inactive | 3T3 cytotox 2 104
CCCNC(=O)[C@H]1[C@H](CO)[C@H]2Cn3c(cccc3=O)[C@@H]1N2CCC(F)(F)F	none (no result: Pf Dd2 growth)
COc1ccccc1-c1ccc2c(c1)O[C@@H](CN(C)C(=O)c1ccccc1)[C@H](C)CN([C@@H](C)CO)S2(=O)=O	none
COc1cccc(NC(=O)N(C)C[C@@H]2Oc3cc(C#CC4(O)CCCC4)ccc3S(=O)(=O)N([C@@H](C)CO)C[C@H]2C)c1	none (no result: T cruzi growth-1)
C[C@H](CO)N1C[C@H](C)[C@H](CN(C)Cc2ccccc2)Oc2cc(-c3ccncc3)ccc2S1(=O)=O	none
C[C@H](CO)N1C[C@H](C)[C@@H](CN(C)C(=O)Cc2ccccn2)Oc2ncc(C#CC3CCCCC3)cc2C1=O	none (no result: T cruzi growth-1)
